Records with an inconclusive call do not appear. The source made the active and inactive calls. The call rests on the fitted dose curve; in most records, active means well fitted curve in the direction sought with a large enough effect; inconclusive means small, poorly fitted or top-dose-only effect, or another doubt; inactive means no such curve, though single readings can be large; an effect the other way counts as inactive or inconclusive.
Tests used:
[1] = Quantitative High-Throughput drug screen in 47 multiple myeloma cell lines against the NCATS MIPE library collection: Karpas620_DSMZ cell viability assay (AID 1918959); further: nearly all actives have a fitted effect of over 30% in size
Procedure, shortened: (§1)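 qHTS of the MIPE 4.0 collection: 500 myeloma cells/well, 48 h drug exposure at 37C in 5% CO2, then CellTiter-Glo for 5 min at room temperature before luminescence reading.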

[2] = Quantitative High-Throughput drug screen in 47 multiple myeloma cell lines against the NCATS MIPE library collection: KMM1_JCRB cell viability assay (AID 1918960); further: nearly all actives have a fitted effect of over 30% in size
Procedure, shortened: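 Viability screen: myeloma cells (500/well) incubated 48 h at 37 °C, humidified 5% CO2, with pinned library compounds; CellTiter-Glo added, luminescence read; DMSO wells set 100%, medium-only wells 0%.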

[3] = Quantitative High-Throughput drug screen in 47 multiple myeloma cell lines against the NCATS MIPE library collection: Karpas417_ECACC cell viability assay (AID 1918961); conditions: Karpas417 myeloma viability, CellTiter-Glo ATP luminescence, 48 h; viability (% of DMSO): at 45.8 µM (top of the series)
Procedure, shortened: (§2)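 Luminescent ATP measurement with CellTiter-Glo gives viability, scaled between DMSO-only wells (100%) and media-only wells (0%). Cells, 500 per well, faced library compounds for 48 hours at 37C.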

[4] = Quantitative High-Throughput drug screen in 47 multiple myeloma cell lines against the NCATS MIPE library collection: KHM11_PLB cell viability assay (AID 1918962); further: nearly all actives have a fitted effect of over 35% in size
Procedure, shortened: as §1

[5] = Quantitative High-Throughput drug screen in 47 multiple myeloma cell lines against the NCATS MIPE library collection: JIM3_ECACC cell viability assay (AID 1918963; further: nearly all actives have a fitted effect of over 35% in size)
Procedure, shortened: as §1

[6] = Quantitative High-Throughput drug screen in 47 multiple myeloma cell lines against the NCATS MIPE library collection: JIM1_ECACC cell viability assay (AID 1918964)
Procedure, shortened: (§3)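 Inhibition of cell viability is measured here. Each line was plated at 500 cells per well, treated with MIPE 4.0 drugs, kept 48 hours at 37C, then assayed for ATP content by CellTiter-Glo luminescence.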

[7] = Quantitative High-Throughput drug screen in 47 multiple myeloma cell lines against the NCATS MIPE library collection: INA6_PLB cell viability assay (AID 1918965; further: nearly all actives have a fitted effect of over 55% in size)
Procedure, shortened: as §2

[8] = Quantitative High-Throughput drug screen in 47 multiple myeloma cell lines against the NCATS MIPE library collection: JJN3_DSMZ cell viability assay (AID 1918966; further: nearly all actives have a fitted effect of over 50% in size)
Procedure, shortened: as §3

[9] = Quantitative High-Throughput drug screen in 47 multiple myeloma cell lines against the NCATS MIPE library collection: H1112_PLB cell viability assay (AID 1918967; further: nearly all actives have a fitted effect of over 30% in size)
Procedure, shortened: as §3

[10] = Quantitative High-Throughput drug screen in 47 multiple myeloma cell lines against the NCATS MIPE library collection: Karpas25_ECACC cell viability assay (AID 1918968; further: nearly all actives have a fitted effect of over 35% in size)
Procedure, shortened: as §3

[11] = Quantitative High-Throughput drug screen in 47 multiple myeloma cell lines against the NCATS MIPE library collection: KMS27_JCRB cell viability assay (AID 1918970); conditions: KMS27 myeloma cells, CellTiter-Glo ATP viability, 48 h; viability (% of DMSO): at 45.8 µM (top of the series); further: nearly all actives have a fitted effect of over 30% in size
Procedure, shortened: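 Each line is seeded at 500 cells per well and treated with library compounds for 48 hours under 37 °C, 5% CO2. CellTiter-Glo is then added for 5 min at room temperature before median relative luminescence is recorded.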

[12] = Quantitative High-Throughput drug screen in 47 multiple myeloma cell lines against the NCATS MIPE library collection: KMS12BM_JCRB cell viability assay (AID 1918971); further: nearly all actives have a fitted effect of over 35% in size
Procedure, shortened: (§4)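 Viability readout: CellTiter-Glo luminescence following 5 min room-temperature incubation with reagent. Prior exposure: 48 h, 37C, humidified 5% CO2, 500 cells per well.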

[13] = Quantitative High-Throughput drug screen in 47 multiple myeloma cell lines against the NCATS MIPE library collection: KMS12PE_JCRB cell viability assay (AID 1918972); further: nearly all actives have a fitted effect of over 30% in size
Procedure, shortened: as §2

[14] = Quantitative High-Throughput drug screen in 47 multiple myeloma cell lines against the NCATS MIPE library collection: KMS20_JCRB cell viability assay (AID 1918973); further: nearly all actives have a fitted effect of over 45% in size
Procedure, shortened: as §3

[15] = Quantitative High-Throughput drug screen in 47 multiple myeloma cell lines against the NCATS MIPE library collection: KMS26_JCRB cell viability assay (AID 1918975); further: nearly all actives have a fitted effect of over 45% in size
Procedure, shortened: as §4

[16] = Quantitative High-Throughput drug screen in 47 multiple myeloma cell lines against the NCATS MIPE library collection: MMM1_PLB cell viability assay (AID 1918976); further: nearly all actives have a fitted effect of over 35% in size
Procedure, shortened: (§5)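 qHTS format: cells plated (500/well), pin-dosed with MIPE 4.0 compounds, kept 48 h at 37 °C. Readout was CellTiter-Glo luminescence, median RLU.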

[17] = Quantitative High-Throughput drug screen in 47 multiple myeloma cell lines against the NCATS MIPE library collection: MOLP8_DSMZ cell viability assay (AID 1918977); further: nearly all actives have a fitted effect of over 45% in size
Procedure, shortened: as §5

[18] = Quantitative High-Throughput drug screen in 47 multiple myeloma cell lines against the NCATS MIPE library collection: NCIH929_DSMZ cell viability assay (AID 1918978); further: nearly all actives have a fitted effect of over 35% in size
Procedure, shortened: as §5

[19] = Quantitative High-Throughput drug screen in 47 multiple myeloma cell lines against the NCATS MIPE library collection: OCIMY1_PLB cell viability assay (AID 1918979); further: nearly all actives have a fitted effect of over 35% in size
Procedure, shortened: as §5

[20] = Quantitative High-Throughput drug screen in 47 multiple myeloma cell lines against the NCATS MIPE library collection: KMS21BM_JCRB cell viability assay (AID 1918974); conditions: ATP luminescence, 48 h; viability: at 45.8 µM (top of the series)
Procedure, shortened: as §3

Measured: Potency
Potency means the concentration at half of the fitted maximal effect.

C[C@@]12C(=O)OC(=O)[C@@]1(C)C1CCC2O1
active: [1] 2.96 µM | [2] 0.743 µM | [3] 2.96 µM | [4] 2.35 µM | [5] 1.87 µM | [6] 0.662 µM | [7] 2.64 µM | [8] 0.662 µM | [9] 3.72 µM | [10] 1.18 µM | [11] 2.09 µM | [12] 1.66 µM | [13] 1.87 µM | [14] 2.64 µM | [15] 2.09 µM | [16] 1.87 µM | [17] 3.72 µM | [18] 2.64 µM | [19] 5.26 µM

CC(C)(O)Cn1c(NC(=O)c2ccc(-c3cn[nH]c3)s2)nc2cc(CN3CCOCC3)ccc21
active: [1] 0.662 µM | [2] 0.743 µM | [3] 0.118 µM | [4] 0.296 µM | [6] 0.418 µM | [7] 0.833 µM | [8] 1.32 µM | [9] 2.64 µM | [10] 0.935 µM | [11] 0.372 µM | [12] 2.35 µM | [13] 0.469 µM | [14] 2.96 µM | [15] 2.09 µM | [16] 2.09 µM | [17] 1.18 µM | [18] 1.66 µM | [19] 1.48 µM

CCCCCCCCc1ccc(CCC(N)(CO)CO)cc1
active: [1] 8.33 µM | [2] 6.62 µM | [3] 6.62 µM | [4] 8.33 µM | [6] 5.9 µM | [7] 8.33 µM | [8] 18.7 µM | [9] 18.7 µM | [10] 5.9 µM | [11] 6.62 µM | [12] 14.8 µM | [13] 7.43 µM | [14] 3.72 µM | [15] 16.6 µM | [16] 13.2 µM | [17] 14.8 µM | [18] 7.43 µM

COc1ccc(S(=O)(=O)Nc2cc(-c3c(O)ccc4ccccc34)c(O)c3ccccc23)cc1
active: [1] 1.66 µM | [2] 8.33 µM | [3] 1.66 µM | [4] 14.8 µM | [5] 9.35 µM | [6] 3.32 µM | [7] 2.96 µM | [8] 8.33 µM | [9] 9.35 µM | [10] 5.26 µM | [11] 14.8 µM | [12] 26.4 µM | [13] 13.2 µM | [14] 9.35 µM | [20] 18.7 µM | [15] 14.8 µM | [16] 16.6 µM | [17] 7.43 µM | [18] 3.32 µM | [19] 10.5 µM

Reference: PubChem BioAssay (NCATS)
